The structures appear in SMILES notation.

Data on 32 molecules can be found in ChEMBL document CHEMBL3433997, “St. Jude Leishmania screening dataset” (2016).

Type in all cases: functional
The target of assay [1] is Solute carrier family 2, facilitated glucose transporter member 1 (Homo sapiens) (UniProt P11166). Nature of the assay: ST_JUDE_LEISH: Cytotoxicity at 2uM final concentration against transgenic Leishmania Mexicana promastigotes LmGLUT1 that are glucose transport deficient and complemented with the human glucose transporter GLUT1. Activity is measured by DNA content using SYBR green in vitro.
Chain of Solute carrier family 2, facilitated glucose transporter member 1 (Homo sapiens) (P11166 whole entry): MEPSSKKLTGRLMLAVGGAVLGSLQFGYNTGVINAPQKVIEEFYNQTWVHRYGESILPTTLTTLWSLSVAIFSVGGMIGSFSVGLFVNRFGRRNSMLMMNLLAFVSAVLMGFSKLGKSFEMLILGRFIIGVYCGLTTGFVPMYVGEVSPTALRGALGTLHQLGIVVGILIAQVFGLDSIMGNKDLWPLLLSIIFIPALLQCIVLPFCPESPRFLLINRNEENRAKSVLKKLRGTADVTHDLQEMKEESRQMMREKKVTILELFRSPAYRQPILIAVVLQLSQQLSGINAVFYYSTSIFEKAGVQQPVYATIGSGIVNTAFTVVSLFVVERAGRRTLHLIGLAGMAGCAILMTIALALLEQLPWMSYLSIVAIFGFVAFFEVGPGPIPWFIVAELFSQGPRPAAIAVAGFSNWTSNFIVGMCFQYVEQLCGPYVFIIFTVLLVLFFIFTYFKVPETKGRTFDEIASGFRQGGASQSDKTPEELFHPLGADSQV

Assay [2] has as its target Hexose transporter 1 (Plasmodium falciparum) (UniProt O97467). Nature of the assay: ST_JUDE_LEISH: Cytotoxicity at 2uM final concentration against transgenic Leishmania Mexicana promastigotes LmPfHT that are glucose transport deficient and complemented with the Plasmodium falciparum hexose transporter. Activity is measured by DNA content using SYBR green in vitro.
For assay [3], the target named is Glucose transporter (Leishmania mexicana) (UniProt O61059). In words: ST_JUDE_LEISH: Cytotoxicity at 2uM final concentration against transgenic Leishmania Mexicana promastigotes LmGT2 that are glucose transport deficient and complemented with the L. Mexicana glucose transporter 2. Activity is measured by DNA content using SYBR green in vitro.

By inhibition is commonly meant the drop in the measured response relative to a control, in per cent. Take `Clc1ccc(CNc2ccnc(NCCc3coc4ccccc34)n2)c(Cl)c1`: the inhibition in assay [1] was found to be 5.99%; in assay [2] it was 6.11%; in assay [3] it was 0.66%.
`Fc1ccc2[nH]c(-c3ccc(-c4ccc(CN5CCCCC5)cc4)s3)nc2c1`: the inhibition in assay [1] was found to be 5.07%; in assay [2] it was 4.14%; in assay [3], 1.79%.
`CC(C)(C)c1ccc(-c2nnc(N)nc2N)cc1`: the inhibition was determined as 1.1% in assay [1], 0.43% in assay [2] and 0.09% in assay [3].
`CCOc1ccc(N2CCN(CCCCNC(=O)c3ccc(NC(=O)c4ccc(Cl)cc4)cc3)CC2)c(OCC)c1`: the inhibition in assay [1] was 1.06%; in assay [2] it was 1.88%; in assay [3] it was 2.35%.
For `Cc1cccc2nc(-c3ccc(-c4ccc(NC(=O)Nc5ccc(Cl)c(Cl)c5)cc4)cc3)[nH]c12`, the inhibition in assay [1] was found to be 2.18%; in assay [2], 1.99%; in assay [3], 1.71%.
As for `Nc1ncc(-c2ccccc2)cc1-c1cccc2ncccc12`, the results for the inhibition in assay [1], in assay [2] and in assay [3] were 7.53%, 9.12% and 6.36%, respectively.
Turning to `CCNc1cc(C(=O)N[C@@H](Cc2ccccc2)[C@H](O)CNCC(C)C)cc(N2CCCC2=O)c1`, the inhibition in assay [1] is 2.24%; in assay [2], 1.42%; in assay [3], -1.69%.
Turning to `COc1ccc2nccc([C@@H](O)CN3CCC(NCc4cc5ccccc5s4)CC3)c2c1`, the inhibition came to 5.41% in assay [1], 10.3% in assay [2] and 0.03% in assay [3].
`CCCCCCNC[C@@H](O)[C@H](Cc1ccccc1)NC(=O)c1cc(NCC)cc(N2CCCCS2(=O)=O)c1`: the inhibition was 1.43% in assay [1], 1.73% in assay [2] and 5.06% in assay [3].
Take `CC1CCCN(C(=O)c2cc(-c3ccccn3)nc3c(Cl)cccc23)C1` (stereo unspecified): the inhibition in assay [1] worked out at 2.19%; in assay [2] it was 1.26%; in assay [3] it was 1.25%.
For `COc1ccc2nccc([C@@H](O)CN3CCC(NCc4cc5cccnc5[nH]4)CC3)c2n1`, in that order: 15.5%, 14.9% and 3.26%.
With `CCNc1cc(C(=O)N[C@@H](Cc2ccccc2)[C@H](O)CNCCc2cc(OC)cc(OC)c2)cc(N2CCCCS2(=O)=O)c1`, the inhibition stood at 7.06% in assay [1], 4.2% in assay [2] and 10% in assay [3].
Take `O=C(/C=C/c1ccc(Cl)c(Cl)c1)NCCCCCN1CCC(CCNC(=O)/C=C/c2cc(C(F)(F)F)ccc2F)CC1`: the inhibition in assay [1] was -4.09%; in assay [2] it was -2.42%; in assay [3] it was 2.28%.
With `COc1nc2c(CCN3CC[C@H](NCc4ccc5c(c4)NC(=O)CO5)[C@H](O)C3)c(Cl)cnc2cc1F`, the figures for the inhibition in assay [1], in assay [2] and in assay [3] were 6.64%, 7.74% and 4.24%, respectively.
As to `O=C(NCC1CCC(CNCCCc2ccccc2)CC1)Nc1ccc(Cl)c(Cl)c1` (stereo unspecified), the results for the inhibition in assay [1], in assay [2] and in assay [3] were 1.76%, 0.18% and 0.92%, respectively.
For `COC(=O)C(Cc1ccccc1)NC(=O)NC1CCN(c2ccnc(Nc3ccc(F)cc3)n2)C1` (stereo unspecified), in that order: 1.44%, 0.86% and 3.07%.
In the case of `CN1CCCc2ccc(NC(=O)c3ccc(-c4cc(C(F)(F)F)nn4C)s3)cc2C1`, the inhibition in assay [1] is 2.28%; in assay [2], 1.85%; in assay [3], -2.38%.
For `CC(C)Oc1cc2c(cc1NS(=O)(=O)c1ccc(-c3ccc(Cl)s3)cc1F)CCN(C)CC2`, the inhibition in assay [1] was 39.9%; in assay [2] it was 5.23%; in assay [3] it was 1.77%.
For `O=C(C1CC1c1ccccc1)N(Cc1ccc(-c2ccc(CNCCc3ccccc3)cc2)cc1)C1CCNCC1` (stereo unspecified), in that order: 10.3%, 8.35% and 9.97%.
For `COc1cc2nc(-c3ccccc3)nc(N3CCN(CC(=O)N4CCCC4)CC3)c2cc1OC`, in that order: 3.46%, 1.22% and 4.86%.
In the case of `COc1ccc(CN2CCC(CNCc3cccc(-c4ccccc4)c3)CC2)cc1`, the inhibition in assay [1] worked out at 3.34%; in assay [2], 0.46%; in assay [3], 3.8%.
On to `N=C(N)Nc1nc(-c2ccc(NC(=O)Nc3cccc(-c4csc(NC(=N)N)n4)c3)cc2)cs1`, for which the inhibition was -0.61% in assay [1], 0% in assay [2] and -0.17% in assay [3].
`Clc1ccc(OCc2ccccc2)c(-c2nc(-c3nc4ncc(Br)cc4[nH]3)cs2)c1`: the inhibition in assay [1] was found to be 4.08%; in assay [2], 4.1%; in assay [3], 1.99%.
Consider `O=C(Cn1c(CCc2cccc(F)c2F)cc(=O)c2ccccc21)N(CCN1CCCC1)Cc1ccc(-c2ccc(C(F)(F)F)cc2)cc1`, for which the results for the inhibition in assay [1], in assay [2] and in assay [3] were 1.56%, 2.33% and 2.03%, respectively.
`Cc1[nH]c(C)c(-c2ccc(Oc3cccc(Cl)c3)cc2)c(=O)c1Cl`: the inhibition in assay [1] was found to be 9.05%; in assay [2], 7.78%; in assay [3], 4.29%.
With `Cc1cccc2nc(-c3cccc(-c4ccc(NC(=O)CS(C)(=O)=O)cc4)c3)[nH]c12`, the inhibition was -0.47% in assay [1], 3.33% in assay [2] and 3.81% in assay [3].
For the molecule `N#Cc1ccc2[nH]cc(CN3CCC4(CC3)CN(CCNCc3ccccc3)C(=O)CO4)c2c1`, the inhibition in assay [1] was 2.13%; in assay [2], -0.73%; in assay [3], 5.02%.
For `CC(O)C1CCCCN1C(=O)c1cccc(-c2ccc(-c3nc4cc(F)ccc4[nH]3)cc2)c1` (stereo unspecified), the inhibition in assay [1] is 2.72%; in assay [2], 5.12%; in assay [3], 4.37%.
In the case of `O=C1COc2ccc3ccccc3c21`, the inhibition in assay [1] is -2.29%; in assay [2], 0.78%; in assay [3] it was -0.4%.
Take `O=C(Nc1cccc(CN2CCCN(CC3CC3)CC2)c1)c1ccc(-c2ccccc2)cc1`: the inhibition in assay [1] was 3.62%; in assay [2], 4.69%; in assay [3], -0.4%.
For the molecule `Oc1c(Cl)cc(Nc2nccc(Nc3ccc(Oc4ccccc4)cc3)n2)cc1Cl`, the inhibition is 4.19% in assay [1], 4.44% in assay [2] and 1.16% in assay [3].
In the case of `CCCC(=O)c1cnc2cc(O)ccc2c1Nc1ccccc1C`, the results for the inhibition in assay [1], in assay [2] and in assay [3] were 6.19%, 6.97% and 0.57%, respectively.
